Experimental findings from PubChem BioAssay (Tox21) are described below.

Each structure is given as a SMILES string. Results filed as inconclusive are left out. Values without a mark were called inactive. The source made the active and inactive calls. Unless noted, calls follow the shape of the dose curve; as a rule, active = well fitted curve in the direction sought with a large enough effect in the repeat runs; inconclusive = weak or mixed curves; inactive = no such curve, though single readings can be large; an effect the other way counts as inactive or inconclusive. Positions of bridges follow the written chain, without caps; N, C: chain ends. Non-standard residues stand in square brackets, D forms with d. Residues, ends and D or L forms follow the SMILES beside them. ξ: configuration not given here. *: point of attachment. d(aThr) = C[C@@H](O)[C@@H](N)C(=O)O; ξThr(3R) = C[C@@H](O)C(N)C(=O)O; X3 = CC[C@@H](C)CCCCC(=O)*; dDab = NCC[C@@H](N)C(=O)O

Assay [1] can be described thus: qHTS assay to identify aromatase inhibitors - cell viability counter screen (AID 743084;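 also: cells stimulated with testosterone during compound exposure; nearly all actives have a fitted effect of over 55% in size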). (In general: Quantitative high-throughput screening tests each substance at several concentrations.)
Assay [2] concerns the target Aryl hydrocarbon receptor (Homo sapiens) (UniProt P35869). Briefly: qHTS assay to identify small molecule that activate the aryl hydrocarbon receptor (AhR) signaling pathway (AID 743085). Also: nearly all actives have a fitted effect of over 15% in size. Also: potency is read from the fitted curve at half-maximal effect.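 As to activation: HG2L7.5c1 human HepG2 liver cells with stably integrated DRE-driven firefly reporter; series mostly up to about 70 µM.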 Summed up: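 Cell line HG2L7.5c1 (human hepatoma, 20× DRE-luc). Plated, 5 h 37C, compound/DMSO added, 24 h 37C. CellTiter-Fluor 30 min 37C → fluorescence; then ONE-Glo 30 min RT → luminescence.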

Assay [3] is described as follows: qHTS assay to identify small molecule that activate the aryl hydrocarbon receptor (AhR) signaling pathway - cell viability counter screen (AID 743086).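 Also: HepG2 liver cells carrying the AhR DRE luciferase reporter; series mostly up to about 70 µM; nearly all actives have a fitted effect of over 45% in size.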 In short, it runs like this:
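HepG2-AhR-luc (HG2L7.5c1) cells, 4000/well, treated 24 h at 37 C with compound; viability measured as CellTiter-Fluor fluorescence after 30 min in the same wells as the luciferase read.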

Assay [4] addresses Peroxisome proliferator-activated receptor gamma (Homo sapiens) (UniProt P37231). As to the kind of experiment: qHTS assay to identify small molecule agonists of the peroxisome proliferator-activated receptor gamma (PPARg) signaling pathway (AID 743094; active = well fitted activation curve with a large enough effect in the signal ratio in the repeat runs, not every such curve was filed as active; the % refers to the signal ratio). Summed up:
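Cells from the PPARg UAS-bla HEK293H line are plated and incubated 5 h at 37C. Compounds in DMSO are pinned in and left 17 h at 37C. LiveBLAzer B/G substrate is then added for 1 h at room temperature before fluorescence is measured.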

Assay [5] is described as follows: qHTS assay to identify small molecule phospholipidosis (PLD) inducers (AID 1259344; active = well fitted curve in the direction sought with a large enough effect; an effect the other way counts as inactive or inconclusive). Summed up: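 Image-based: LipidTOX Red pit count/intensity per well and per cell; HepG2, 24 h compound at 37 C, PFA fixation, Hoechst counterstain.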
For assay [6], the target named is Nuclear receptor subfamily 1 group I member 2 (Rattus norvegicus) (UniProt Q9R1A7). Briefly: Rat pregnane X receptor (rPXR) activation by small molecules, qHTS assay (AID 1346983). Also: nearly all actives have a fitted effect of over 20% in size. To be noted: rPXR luciferase reporter cells, One-Glo luminescence, 24 h; max activation: stronger effect = higher value. In short, it runs like this:
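Cell-based rPXR activation assay: rPXR cells, 2,000 per well, rested 5hr at 37 C, then exposed to compounds in DMSO for 24 hr at 37 C. Luciferase activity read by One-Glo luminescence after 30 min at room temperature.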

Assay [7] has as its target Nuclear receptor subfamily 1 group I member 2 (Homo sapiens) (UniProt O75469). As to the kind of experiment: CYP3A4 induction through human pregnane X receptor (PXR) by small molecules, qHTS assay (AID 1346984). Also: nearly all actives have a fitted effect of over 40% in size. In short, it runs like this: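 Quantitative HTS in DPX-2 cells, i.e. HepG2 transfected with PXR response element and CYP3A4-promoter luciferase. Compounds in DMSO incubated 24hr at 37C; then P450-Glo CYP3A4 substrate, 3uM final, 3hr; One-Glo luminescence.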

Assay [8] shares this target. Briefly: Human pregnane X receptor (PXR) activation by small molecules, qHTS assay (AID 1346985). Also: nearly all actives have a fitted effect of over 40% in size. Summed up: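 DPX-2 cells (HepG2 co-transfected with a PXR response element and a CYP3A4-promoter luciferase construct) were seeded at 2,000 per well, rested 5 hr at 37C, then exposed to DMSO-dissolved compounds for 24 hr. Activation was read as luciferase luminescence.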
% is scaled to controls: 0 for no effect and ±100 for the full control effect.

Nuclear receptor subfamily 1 group I member 2 (Rattus norvegicus), sequence (Q9R1A7 whole entry, looked up): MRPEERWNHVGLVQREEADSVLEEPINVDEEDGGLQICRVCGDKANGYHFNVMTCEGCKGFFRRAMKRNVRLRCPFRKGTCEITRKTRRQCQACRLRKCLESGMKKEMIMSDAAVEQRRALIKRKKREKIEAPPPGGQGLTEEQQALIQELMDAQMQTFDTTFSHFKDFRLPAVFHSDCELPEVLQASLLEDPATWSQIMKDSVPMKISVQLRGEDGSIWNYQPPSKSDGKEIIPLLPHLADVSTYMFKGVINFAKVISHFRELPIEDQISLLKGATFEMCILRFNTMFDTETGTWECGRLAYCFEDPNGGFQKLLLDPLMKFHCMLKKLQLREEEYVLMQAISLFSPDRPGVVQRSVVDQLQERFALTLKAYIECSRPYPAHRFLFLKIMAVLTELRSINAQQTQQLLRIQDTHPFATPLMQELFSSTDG
Peroxisome proliferator-activated receptor gamma (Homo sapiens), sequence (P37231 whole entry, looked up): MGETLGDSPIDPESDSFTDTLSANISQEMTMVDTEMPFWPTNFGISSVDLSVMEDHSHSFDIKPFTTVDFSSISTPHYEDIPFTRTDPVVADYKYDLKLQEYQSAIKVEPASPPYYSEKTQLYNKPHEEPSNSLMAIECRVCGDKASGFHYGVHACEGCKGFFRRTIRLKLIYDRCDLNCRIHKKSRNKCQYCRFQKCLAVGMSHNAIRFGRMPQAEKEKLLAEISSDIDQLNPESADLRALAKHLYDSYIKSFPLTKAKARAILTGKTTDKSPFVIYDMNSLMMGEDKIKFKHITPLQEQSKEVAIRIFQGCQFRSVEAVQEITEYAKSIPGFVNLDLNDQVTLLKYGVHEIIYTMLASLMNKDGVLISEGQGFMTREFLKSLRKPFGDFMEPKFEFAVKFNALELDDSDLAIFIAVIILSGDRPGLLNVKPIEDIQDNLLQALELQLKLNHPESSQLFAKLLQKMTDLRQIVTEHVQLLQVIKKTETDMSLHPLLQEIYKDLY
Aryl hydrocarbon receptor (Homo sapiens), sequence (P35869 whole entry, looked up): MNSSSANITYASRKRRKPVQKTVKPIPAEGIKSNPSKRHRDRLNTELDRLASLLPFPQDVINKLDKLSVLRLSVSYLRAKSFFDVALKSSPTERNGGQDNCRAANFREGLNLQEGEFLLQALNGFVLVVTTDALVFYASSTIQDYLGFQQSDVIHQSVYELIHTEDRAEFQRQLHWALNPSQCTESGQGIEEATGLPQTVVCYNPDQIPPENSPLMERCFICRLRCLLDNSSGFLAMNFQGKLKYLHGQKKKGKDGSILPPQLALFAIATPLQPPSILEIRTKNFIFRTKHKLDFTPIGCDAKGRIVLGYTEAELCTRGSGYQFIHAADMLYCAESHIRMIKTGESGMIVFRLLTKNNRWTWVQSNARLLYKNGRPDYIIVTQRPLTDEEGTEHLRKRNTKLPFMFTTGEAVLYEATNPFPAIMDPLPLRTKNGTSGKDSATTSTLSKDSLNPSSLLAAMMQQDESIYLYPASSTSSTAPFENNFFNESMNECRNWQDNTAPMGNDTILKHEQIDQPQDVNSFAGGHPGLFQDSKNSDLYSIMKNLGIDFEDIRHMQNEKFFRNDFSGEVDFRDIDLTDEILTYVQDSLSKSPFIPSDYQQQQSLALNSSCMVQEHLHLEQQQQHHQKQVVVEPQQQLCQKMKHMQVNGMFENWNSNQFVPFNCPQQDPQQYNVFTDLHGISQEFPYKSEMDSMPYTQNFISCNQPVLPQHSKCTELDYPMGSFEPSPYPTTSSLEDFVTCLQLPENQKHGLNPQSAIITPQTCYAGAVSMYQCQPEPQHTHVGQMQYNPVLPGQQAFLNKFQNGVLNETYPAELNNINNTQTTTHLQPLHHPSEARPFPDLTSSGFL

Consider `O=C(O)CC/C=C\CC[C@@H]1[C@@H](N2CCCCC2)[C@@H](O)C[C@@H]1OCc1ccc(-c2ccccc2)cc1`, for which the Potency result in assay [1], in assay [2], in assay [3], in assay [4], in assay [5] and in assay [7] was “inactive” throughout. Moreover, in assay [8], the Potency result is “inactive”. The max activation in assay [6] is -6.46%.

In the case of `COc1c(O[C@@H]2O[C@H](CO)[C@@H](O)[C@H](O)[C@H]2O)cc2c(c1OC)-c1ccc(SC)c(=O)cc1[C@@H](NC(C)=O)CC2`, the Potency result in assay [1], in assay [2], in assay [3], in assay [4], in assay [5] and in assay [7] was “inactive” in each case. In addition, in assay [8], the Potency result is “inactive”. For the same compound, the max activation in assay [6] was -2.99%.

For the compound `O=c1oc2cc(O)ccc2s1`, the Potency result in assay [1], in assay [2], in assay [3], in assay [4], in assay [5] and in assay [7] was “inactive” throughout. The Potency entry in assay [8] is “inactive”. Moreover, the max activation in assay [6] is -17.1%.

As for `CC[C@@H](C)CCCCC(=O)N[C@H](CCN)C(=O)N[C@@H](C(=O)N[C@H](CCN)C(=O)N[C@@H]1CCNC(=O)C([C@@H](C)O)NC(=O)[C@@H](CCN)NC(=O)[C@@H](CCN)NC(=O)[C@@H](CC(C)C)NC(=O)[C@@H](Cc2ccccc2)NC(=O)[C@@H](CCN)NC1=O)[C@@H](C)O` (stereo partly drawn) (X3-[dDab][d(aThr)][dDab][dDab][dDab][dF][dL][dDab][dDab][ξThr(3R)]; lactam 4-C), the Potency entry in assay [1], in assay [2], in assay [3], in assay [4], in assay [5] and in assay [7] was “inactive” throughout. The Potency result in assay [8] was “inactive”. Moreover, in assay [6], the max activation is -6%.

With `CC[C@H]1NC(=O)[C@@H](NC(=O)c2ncccc2O)[C@@H](C)OC(=O)[C@H](c2ccccc2)NC(=O)[C@@H]2CC(=O)CCN2C(=O)[C@H](Cc2ccccc2)N(C)C(=O)[C@@H]2CCCN2C1=O`, the Potency result in assay [1], in assay [2], in assay [3], in assay [4], in assay [5] and in assay [7] was “inactive” in each case. The Potency entry in assay [8] is “inactive”. In addition, the max activation in assay [6] was 9.01%.

As for `Nc1nc2c(c(=O)[nH]1)N(C=O)C(CNc1ccc(C(=O)N[C@@H](CCC(=O)O)C(=O)O)cc1)CN2` (some centres undefined), the Potency entry in assay [1], in assay [2], in assay [3], in assay [4], in assay [5] and in assay [7] was “inactive” throughout. Also, in assay [8], the Potency entry is “inactive”. Besides, the max activation in assay [6] is 3.43%.

With `Cc1cccc(Nc2ncccc2C(=O)O)c1C`, the Potency result in assay [1], in assay [3], in assay [4], in assay [5], in assay [7] and in assay [8] was “inactive” in each case. In addition, the Potency in assay [2] is 29.8 µM (active). Further, in assay [6], the max activation is -0.253%.

With `Cc1ccccc1OCC(O)CNCCOc1ccc(C(N)=O)cc1` (centres undefined), the Potency result in assay [1], in assay [2], in assay [3], in assay [4], in assay [5] and in assay [7] was “inactive” each time. Besides, in assay [8], the Potency entry is “inactive”. Further, in assay [6], the max activation is -2.29%.

Take `CC(=O)Oc1cccc(C(=O)O)c1OC(C)=O`: the Potency entry in assay [1], in assay [2], in assay [3], in assay [4], in assay [5] and in assay [7] was “inactive” in each case. Besides, the Potency result in assay [8] is “inactive”. Moreover, the max activation in assay [6] was -1.97%.

For the compound `OCCO[C@@H]1[C@@H](O)[C@H](O)[C@@H](CO)O[C@@H]1O`, the Potency entry in assay [1], in assay [2], in assay [3], in assay [4], in assay [5] and in assay [7] was “inactive” in each case. In assay [8], the Potency result is “inactive”. The max activation in assay [6] is -3.49%.

Turning to `Cn1c(=O)c2c(ncn2CCOC(=O)C(C)(C)Oc2ccc(Cl)cc2)n(C)c1=O`, the Potency entry in assay [1], in assay [2], in assay [3], in assay [4], in assay [5] and in assay [7] was “inactive” in each case. For the same compound, the Potency entry in assay [8] was “inactive”. Besides, the max activation in assay [6] was -1.7%.

`CC(C)(S)[C@@H](N)C(=O)O`: the Potency result in assay [1], in assay [2], in assay [3], in assay [4], in assay [5] and in assay [7] was “inactive” in each case. Besides, the Potency result in assay [8] is “inactive”. Also, the max activation in assay [6] was -3.13%.

For `OC1OC[C@@H](O)[C@H](O)[C@@H]1O` (some centres undefined), the Potency entry in assay [1], in assay [2], in assay [3], in assay [4], in assay [5] and in assay [7] was “inactive” in each case. For the same compound, the Potency result in assay [8] is “inactive”. Further, the max activation in assay [6] is 0.988%.

In the case of `CC1C(=O)CC2C3(C)CCC2(C(C)C(=O)O)C(=O)C13` (centres undefined), the Potency entry in assay [1], in assay [2], in assay [3], in assay [4], in assay [5] and in assay [7] was “inactive” throughout. Further, the Potency result in assay [8] was “inactive”. Also, in assay [6], the max activation was 0.0537%.

`CC(Oc1ccccc1)C(=O)N[C@@H]1C(=O)N2[C@@H]1SC(C)(C)[C@@H]2C(=O)O` (some centres undefined): the Potency entry in assay [1], in assay [2], in assay [3], in assay [4], in assay [5] and in assay [7] was “inactive” each time. Moreover, the Potency result in assay [8] is “inactive”. In assay [6], the max activation is -1.33%.

`CC1(C)S[C@@H]2[C@H](NC(=O)[C@H](NC(=O)N3CCN(S(C)(=O)=O)C3=O)c3ccccc3)C(=O)N2[C@H]1C(=O)O`: the Potency entry in assay [1], in assay [2], in assay [3], in assay [4], in assay [5] and in assay [7] was “inactive” in each case. The Potency entry in assay [8] is “inactive”. Also, in assay [6], the max activation was -9.82%.

As to `CCCCC(O)c1ccccc1` (centres undefined), the Potency entry in assay [1], in assay [2], in assay [3], in assay [4], in assay [5] and in assay [7] was “inactive” in each case. The Potency result in assay [8] is “inactive”. Further, the max activation in assay [6] is -0.82%.

On to `CCN(CC)CCOC(=O)c1cccnc1`, for which the Potency result in assay [1], in assay [2], in assay [3], in assay [4], in assay [5] and in assay [7] was “inactive” in each case. Further, the Potency result in assay [8] was “inactive”. Besides, in assay [6], the max activation was -7.53%.
